High-throughput results from PubChem BioAssay.
DT40 TDP1 no CPT: qHTS for Inhibitors of human tyrosyl-DNA phosphodiesterase 1 (TDP1): qHTS in cells in absence of CPT; DT40 Tdp1-/- hTDP1 cells, no CPT, ATP luminescence, 48 h; Potency, µM (doses to about 46.2 µM), for the others: at the top dose activity change, negative = growth inhibition, hits mostly inhibitors; 15% of 420,000 active; also: potency is read from the fitted curve at half-maximal effect; nearly all actives have a fitted effect of over 55% in size
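Stably hTDP1-transfected Tdp1-null chicken DT40 cells were treated with library compounds minus camptothecin and grown for at least 48 hr at 37 °C, after which cellular ATP was quantified by luminescence.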
VP16 counter: VP16 counterscreen qHTS for inhibitors of ROR gamma transcriptional activity | Drosophila S2 Gal4-VP16 UAS-luciferase, luminescence, 20 h | Potency, µM (doses to about 53.6 µM), for the others: at the highest dose activity, negative = inhibition, hits mostly inhibitors | 3.5% of 310,000 active | AID 2546, 2010;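 also: Gal4-VP16 expression switched on by copper sulfate through the metallothionein promoter; potency is read from the fitted curve at half-maximal effect; nearly all actives have a fitted effect of over 50% in size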
IL-1B inflam inh: qHTS for Inhibitors of Inflammasome Signaling: IL-1-beta AlphaLISA Primary Screen. THP-1 LPS/ATP IL-1B secretion, AlphaLISA, 16 h; active compounds read low. activity change, % at 57.5 µM. 4.7% of 360,000 active. AID 743279, 2014; in the data active = activity change below about -50%; inconclusive = mostly about -30% to -49%
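THP-1 cells pretreated 1 hr with compounds (up to 57.5 uM final), then stimulated with LPS (250 ng/mL final) plus ATP (1.25 mM final); secreted IL-1B measured by AlphaLISA after 16 hr, decreased signal indicating inhibition.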
DT40 TDP1 CPT: qHTS for Inhibitors of human tyrosyl-DNA phosphodiesterase 1 (TDP1): qHTS in cells in presence of CPT; Potency, µM (highest dose often 46.2 µM), inactives show top-dose activity change, negative = growth inhibition, hits mostly inhibitors; AID 686979, 2013; 12% of 420,000 active; chicken DT40 Tdp1-/-;hTDP1 cells + 20 nM CPT, ATP luminescence, 48 h; also: potency is read from the fitted curve at half-maximal effect; nearly all actives have a fitted effect of over 55% in size
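Chicken DT40 Tdp1-/- cells stably complemented with human TDP1 were seeded at 400 cells/well in medium containing 20 nM camptothecin, exposed to pin-transferred compounds, and grown at 37 °C for at least 48 hr. Viability was read as ATP luminescence.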
LDHA inh: qHTS assay for inhibitors of human lactate dehydrogenase | L-lactate dehydrogenase A chain (Homo sapiens), P00338 | purified LDHA, NADH/diaphorase-resazurin fluorescence; active compounds read low | activity change, % (values are at about 110 or 230 µM) | 0.15% of 480,000 active | AID 1347041, 2019; in the data active = activity change below about -30%; inconclusive = mostly about -25% to -30%;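 also: plate controls were DMSO wells for no effect and wells without enzyme for full effect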
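Remaining NADH was detected by diaphorase (0.133 mg/mL) converting 37 µM resazurin to fluorescent resorufin, read at 0 and 20 minutes. The preceding 5-minute room-temperature reaction used 2 nM LDHA, 0.2 mM sodium pyruvate and 0.06 mM NADH at pH 7.4.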
RORgamma inh: qHTS for inhibitors of ROR gamma transcriptional activity; Nuclear receptor ROR-gamma (Mus musculus), P51450; Drosophila S2 Gal4-RORgamma UAS-luciferase reporter, 20 h; Potency, µM (highest dose often 53.6 µM), without a hit: at the highest dose activity change, negative = inhibition, hits mostly inhibitors; 5.4% of 310,000 active; AID 2551, 2010; also: potency is read from the fitted curve at half-maximal effect; nearly all actives have a fitted effect of over 60% in size
Target sequence (P51450 whole entry, looked up, the tested form may be a part): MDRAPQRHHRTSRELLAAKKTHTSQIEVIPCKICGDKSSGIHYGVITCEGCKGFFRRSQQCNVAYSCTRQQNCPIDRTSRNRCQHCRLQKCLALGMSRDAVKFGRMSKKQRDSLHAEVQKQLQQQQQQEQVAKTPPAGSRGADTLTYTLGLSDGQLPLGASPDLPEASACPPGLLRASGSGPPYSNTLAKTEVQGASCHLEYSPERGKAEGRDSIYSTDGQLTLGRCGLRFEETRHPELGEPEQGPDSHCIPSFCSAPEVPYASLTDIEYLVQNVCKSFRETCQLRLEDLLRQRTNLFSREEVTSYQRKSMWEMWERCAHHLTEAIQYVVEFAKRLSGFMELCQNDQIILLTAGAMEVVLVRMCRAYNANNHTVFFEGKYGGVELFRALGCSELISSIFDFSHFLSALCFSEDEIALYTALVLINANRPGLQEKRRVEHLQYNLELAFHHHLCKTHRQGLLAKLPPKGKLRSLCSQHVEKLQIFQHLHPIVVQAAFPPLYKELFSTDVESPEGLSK
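Schneider cells (Drosophila), stable Gal4 DBD–ROR gamma + UAS-luc; 1 hr cmpd preincubation; Cu2+ induction 700 uM final; 20 hr ambient; luminescence.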
* hit, by the source's call; ? = inconclusive; · = not tested or not shown; ! = not confirmed by another sample; [ ] = another dose, or the depositor's remark. Shown are actives, neighbours in structure and some others; about 18% of the full set was active somewhere. Unless noted, calls follow the shape of the dose curve; as a rule, active = well fitted curve in the direction sought with a large enough effect; inconclusive = small, poorly fitted or top-dose-only effect, or another doubt; inactive = no such curve, though single readings can be large; an effect the other way counts as inactive or inconclusive. Unless noted, % is scaled to controls: 0 for no effect and ±100 for the full control effect.

SMILES | DT40 TDP1 no CPT | VP16 counter | IL-1B inflam inh | DT40 TDP1 CPT | LDHA inh | RORgamma inh
CCNC1CCCCC1 | · | · | · | · | -8 | ·
CCN(CC)C(=O)c1ccc(NC(=O)COc2ccc3c(C)cc(=O)oc3c2)cc1 | · | · | · | · | 14 | ·
COC(=O)N1CCN(C(=O)Cc2ccc(Cl)c(Cl)c2)C(CN2CCCC2)C1 (stereo unspecified) | ? | -11% | · | -5% | · | 2%
CCCOC(=O)C1=C(C)CS[C@@H]2[C@H](NC(=O)COc3ccccc3)C(=O)N12 | ? | · | · | 20µM* | · | ·
CN1C(=O)C(=Cc2ccc(SC3CCCCC3)o2)C(=O)N(C)C1=O | -1% | 15% | 10 | -3% | -7 | -19%
CCOC(=O)c1c(-n2c(C)cc(C=C3C(=O)NC(=S)NC3=O)c2C)sc2c1CCCC2 | 18µM* | ? | -110* | 23µM* | -6 | 13µM*
c1ccc2c(c1)CSc1ccccc1C2C1=NCCN1 (stereo unspecified) | ? | -4% | 9 | -14% | -5 | -6%[10 µM]
COP(=O)(OC)[C@@H](O)C(Cl)(Cl)Cl | · | 8%[17 µM] | · | · | · | 15%[16.9 µM]
N#CCCNCc1cccnc1 | · | · | · | · | 10 | ·
O=C(Cc1cc(=O)oc2cc(O)ccc12)NN=Cc1ccc(N(CCCl)CCCl)cc1 | ? | · | -23 | ? | -5 | ·
COc1ccc(-c2nn(-c3ccccc3)cc2C(=O)N2c3ccc(C)cc3C3CN(C)CCC32)cc1 (stereo unspecified) | 26µM* | -7% | ? | ? | -1 | ?
C[C@]12O[C@H](C[C@]1(O)CO)n1c3ccccc3c3c4c(c5c6ccccc6n2c5c31)CNC4=O | 0.38µM* | 5.6µM* | · | 0.3µM* | · | ?
Cn1ncc2c(NCc3ccc(Cl)cc3)ncnc21 | ? | · | · | ? | 0 | ·
Oc1ccc(/C=N/NP(=S)(c2ccccc2)c2ccccc2)c(O)c1O | -74% | -1% | -13 | -76% | 0 | -37%
COc1ccc(-n2nnnc2C(c2ccccc2)N2CCC3(CC2)C(=O)NCN3c2ccccc2)cc1 (stereo unspecified) | ? | · | -59* | ? | -10 | ·
CCc1ccccc1NC(=O)C1CCCN(c2ncnc3onc(C)c23)C1 (stereo unspecified) | 9.2µM* | · | · | 18µM* | -7 | ·
COC(=O)C1=C(c2cccc(NC(C)=O)c2)C[C@@H]2CC[C@H]1N2C | -7% | · | 4 | -1% | 0 | ·
CCN(CC)C(=O)/C(Cl)=C(\C)OP(=O)(OC)OC | -3% | -7% | · | -4% | · | -26%[10 µM]
C[N+]1(CC2COC(c3ccccc3)(c3ccccc3)O2)CCCCC1 (stereo unspecified) | 19µM* | · | · | ? | · | ·
CCC(C(=O)Nc1ccccc1F)N1C(=O)CN=C(c2ccccc2)c2ccccc21 (stereo unspecified) | 23µM* | · | · | ? | -5 | ·
CCC1COC(Cn2cncn2)(c2ccc(Cl)cc2Cl)O1 (stereo unspecified) | · | 0% | · | · | · | -27%
Cc1ccc(C(=O)Nc2nc3ccccc3n2CCN2CCCC2)cc1 | 13µM* | 7.1µM* | -14 | 15µM* | -1 | 2.5µM*
O=C(CNC(=O)c1cccs1)NCC(=O)OCC(=O)c1ccc([N+](=O)[O-])cc1 | ? | 1% | 0 | 18µM* | 9 | -3%
COC(=O)C1=C(c2ccc3ccccc3c2)C[C@@H]2CC[C@H]1N2C(=O)NCc1ccc(C(F)(F)F)cc1 | ? | · | ? | ? | -4 | ·
COC(=O)C1=C(c2ccccc2OCc2ccccc2)C[C@@H]2CC[C@H]1N2C(=O)NCc1ccc(OC)c(OC)c1 | 21µM* | · | -8 | 16µM* | -3 | ·
SMILES | DT40 TDP1 no CPT | VP16 counter | IL-1B inflam inh | DT40 TDP1 CPT | LDHA inh | RORgamma inh
CCOC(=O)c1c(NC(=O)C(c2ccccc2)c2ccccc2)sc2c1C1CCN2CC1 | 23µM* | ? | -19 | 21µM* | 5 | -12%
CNCC/C=C\c1cccnc1 | -22% | 2% | · | -5% | · | 5%
Cc1ccc(CNCCc2ccccc2)s1 | · | · | · | · | -1 | ·
Fc1ccc(CNCCc2c[nH]c3ccccc23)cc1 | 4.6µM* | -4% | -81* | ? | -1 | ?
OC(c1ccc(Cl)cc1)(c1cncnc1)c1ccccc1Cl (stereo unspecified) | · | -1% | · | · | · | 24%
ClC1=C(Cl)C2(Cl)C3C4CC(C5OC45)C3C1(Cl)C2(Cl)Cl (stereo unspecified) | · | -5% | · | · | · | 2%
O=C(c1cc(C(=O)NCc2ccccc2)c(=O)n(Cc2ccccc2)c1)c1cc(Br)ccc1O | 26µM* | -11% | -1 | ? | -8 | 97%
COc1cccc(CNCCc2c[nH]c3ccccc23)c1 | ? | -1% | -78* | ? | -15 | 8%
C=CCN=C=S | -9% | 8% | · | -6% | · | -9%
Cc1ccsc1C(=O)C1CCCN(Cc2cnc(N3CCCC3)s2)C1 (stereo unspecified) | 18µM* | -7% | 9 | 12µM* | -1 | 1%
CCCCn1c(O)c(C(C)=NCc2cc(OC)cc(OC)c2)c(=O)[nH]c1=O | ? | -11% | 0 | ? | 0 | 7%
COc1ccc(CN(CCc2c[nH]c3ccccc23)Cc2ccc(OC)cc2)cc1 | 15µM* | · | -15 | 16µM* | 0 | ·
CS(=O)c1ccc(-c2nc(-c3ccc(F)cc3)c(-c3ccncc3)[nH]2)cc1 (stereo unspecified) | 15µM* | -2% | · | 30µM*! | · | 7%
Cc1ccc(N=C=O)cc1N=C=O | · | 12% | · | · | · | ?
CCN(CC)c1ccc(C=NN2CCCCCC2)cc1 | ? | · | -18 | ? | 4 | ·
Cc1c(C(=O)c2cccc3ccccc23)c2cccc3c2n1[C@H](CN1CCOCC1)CO3 | 4.6µM*! | -12% | -27 | 2.9µM*! | -10 | ?
CSc1ncc(C(=O)Nc2ccc(Cl)cc2C(=O)c2ccccc2)c(C)n1 | ? | · | · | ? | -7 | ·
Cn1cc(/C=C(\C(=O)O)C(C(=O)O)=C2CCCCC2)c2ccccc21 | 15µM* | 0%[10 µM] | 40 | 23µM* | 3 | -15%
Cc1ccc(-n2c(/C=C\c3ccc(F)cc3)nc3ccccc3c2=O)cc1Cl | 16µM* | · | · | 15µM* | -7 | ·
CSC(=Nc1ccccc1)c1c(O)n(C)c(=O)n(C)c1=O | -8% | -11% | 8 | -12% | 8 | ?
